Reference: PubChem BioAssay (NCATS)
Records with an inconclusive call do not appear. Active and inactive are the calls of the source. Calls come from the whole dose curve; tested in HEK293 reporter line.

Test: qHTS for Inhibitors of the Functional Ribonucleoprotein Complex (vRNP) of Lassa (LASV) Arenavirus: Viability assay - alamar blue signal for LASV Primary Screen (AID 1347083); note: nearly all actives have a fitted effect of over 80% in size
Conditions: cell viability, alamar blue fluorescence (LASV minigenome counter-screen); series mostly up to 57.5 µM; activity change, negative = reduced viability: at the top concentration
% is set by controls: 0 for no effect and ±100 for the full control effect.

Compound	activity change, negative = reduced viability	Potency
O=C(OCCN1CCOCC1)c1cccnc1Nc1cccc(C(F)(F)F)c1	14.9% (inactive)	
O=C(O)/C=C\C(=O)O	-0.399% (inactive)	
CC(N=C(NC#N)Nc1ccncc1)C(C)(C)C (stereo unspecified)		inactive
C[N+]1(C)[C@@H]2CC(OC(=O)[C@H](CO)c3ccccc3)C[C@H]1[C@@H]1O[C@@H]12 (stereo partly specified)	-1.64% (inactive)	
COc1ccc(O)cc1		inactive
O=C1OC(CN2CCOCC2)CN1/N=C/c1ccc([N+](=O)[O-])o1 (stereo unspecified)	-21.1% (inactive)	
COc1cc(C)c(Cc2cnc(N)nc2N)cc1OC	13.2% (inactive)	
CC(=O)Nc1ccc(C(=O)O)cc1		inactive
CC(CSC(=O)c1ccccc1)C(=O)N1C[C@@H](Sc2ccccc2)C[C@H]1C(=O)O (stereo partly specified)	0.622% [at 24.7 µM] (inactive)	
NC(=O)NS(=O)(=O)c1ccc(Cl)cc1	-1% (inactive)	
OCCN1CCN(CC/C=C2/c3ccccc3Sc3ccc(C(F)(F)F)cc32)CC1		inactive
CN(C)C(=O)Oc1ccc[n+](C)c1		inactive
CCCNC(C)C(=O)Nc1ccccc1C (stereo unspecified)		inactive
O=[N+]([O-])c1cncn1CCN1CCOCC1	2.14% (inactive)	
Cc1cc(OI)c(C(C)C)cc1-c1cc(C(C)C)c(OI)cc1C	-1.06% (inactive)	
CC(=O)O[C@]1(C(C)=O)CC[C@H]2[C@@H]3C[C@H](C)C4=CC(=O)CC[C@]4(C)[C@H]3CC[C@@]21C	-6.46% (inactive)	
CC(=O)CC(c1ccccc1)c1c(O)c2ccccc2oc1=O (stereo unspecified)		inactive
O=C1CCCc2c(O)cccc21	-1.68% (inactive)	
CN=C(NC#N)Nc1ccc(C2=NNC(=O)CC2C)cc1 (stereo unspecified)	4.41% (inactive)	
O=C(OCc1ccccc1)c1ccccc1	0.948% (inactive)	
CC(O)CCCCn1c(=O)c2c(ncn2C)n(C)c1=O (stereo unspecified)	-3.79% (inactive)	
